Results from PubChem BioAssay (Tox21).
Inconclusive results are not listed. The source made the active and inactive calls. Unless noted, calls come from the whole dose curve; as a rule, active = well fitted curve in the direction sought with a large enough effect in the repeat runs; inconclusive = weak or mixed curves; inactive = no such curve, though single readings can be large; an effect the other way counts as inactive or inconclusive.

Tests used:
[1] = biological target: Estrogen receptor (Homo sapiens) (UniProt P03372); test: qHTS assay to identify small molecule agonists of the estrogen receptor alpha (ER-alpha) signaling pathway in the presence of an antagonist (AID 1259383; calls by dose curve; note: top concentration of the series differs between compounds; nearly all actives have a fitted effect of over 15% in size)
In short: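 Stably transfected VM7Luc4E2 reporter cells, kept 5 days in charcoal-stripped serum, received ICI-182,780 at 10.0nM final before compound addition. Following 22hr incubation at 37C and 5% CO2, luciferase signal was read by luminescence.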

[2] = biological target: Thyrotropin receptor (Homo sapiens) (UniProt P16473); test: qHTS assay to identify small molecule antagonists of the thyroid stimulating hormone receptor (TSHR) signaling pathway (AID 1259385; calls by dose curve; note: nearly all actives have a fitted effect of over 20% in size)
In short: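 TSHR-HEK293 cells (800/well) plated 18 h, then compounds with Ro20-1724 and TSH at 1.5 ng/mL final, 30 min at room temperature. cAMP quantified by HTRF (cAMP-d2/anti-cAMP-cryptate, 1 h); 15 concentrations in triplicate.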

[3] = qHTS assay to identify small molecule agonists of the estrogen receptor alpha (ER-alpha) signaling pathway in the presence of an antagonist - cell viability counter screen (AID 1259386);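 note: series mostly up to about 92 µM; cells exposed to compounds for 22 h at 37 °C before the viability read; nearly all actives have a fitted effect of over 30% in size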
In short: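 Viability counter screen using VM7Luc4E2 (full-length ER-alpha, four ERE-luciferase). The cells were treated with compounds alongside ICI-182,780 10.0nM for 22hr, and live-cell protease fluorescence was quantified with CellTiter-Fluor.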

[4] = biological target: Progesterone receptor (Homo sapiens) (UniProt P06401); test: qHTS assay to identify small molecule agonists of the progesterone receptor (PR) signaling pathway (AID 1346784; calls by dose curve; note: nearly all actives have a fitted effect of over 30% in size)
In short: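 PR-UAS-bla HEK 293T cells carrying a UAS-driven beta-lactamase reporter were seeded in medium with 2% charcoal-stripped FBS, preincubated 6 hr at 37C, then exposed to compounds in DMSO for 16 hr; agonism was read by LiveBLAzer B/G FRET fluorescence.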

[5] = qHTS assay to identify small molecule antagonists of the progesterone receptor (PR) signaling pathway - cell viability counter screen (AID 1346798); note: series mostly up to about 92 µM; nearly all actives have a fitted effect of over 50% in size
In short: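 PR-UAS-bla HEK293T cells in medium with 2% charcoal-stripped FBS were treated with compounds plus R5020 for 16 hr at 37C. Cell viability was then read by CellTiter-Glo luminescence after 30 min at room temperature in the same wells.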

[6] = qHTS assay to identify small molecule agonists of the progesterone receptor (PR) signaling pathway - cell viability counter screen (AID 1346799; calls by dose curve; note: nearly all actives have a fitted effect of over 45% in size)
In short: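 PR-UAS-bla HEK293T cells, 3,000 per well in medium with 2% charcoal-stripped FBS, were preincubated 6 hr at 37C, then exposed to compounds for 16 hr; viability was read as CellTiter-Glo luminescence after 30 min at room temperature.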

[7] = qHTS assay to identify small molecule agonists of the TGF-beta/Smad signaling pathway - cell viability counter screen (AID 1346829); note: top concentration of the series differs between compounds; nearly all actives have a fitted effect of over 45% in size
In short: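 Same-well cytotoxicity: CellTiter-Glo added after the 2 hr room-temperature beta-lactamase substrate step, luminescence measured 30 min later; cells had 5 hr of compound at 37 C.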

[8] = qHTS assay to identify small molecule agonists of the TGF-beta/Smad signaling pathway (AID 1346859; active = well fitted activation curve with a large enough effect in the signal ratio in the repeat runs, not every such curve was filed as active; the % refers to the signal ratio; note: series mostly up to about 77 µM)
In short: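 HEK 293T cells stably carrying a beta-lactamase reporter driven by the Smad binding element were seeded overnight, exposed to DMSO-dissolved compounds for 5 hr at 37 C, 5% CO2, then loaded with FRET substrate for 2 hr at room temperature.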

[9] = biological target: Thyrotropin-releasing hormone receptor (Homo sapiens) (UniProt P34981); test: qHTS assay to identify small molecule antagonists of the thyrotropin-releasing hormone receptor (TRHR) signaling pathway (AID 1346877; active = well fitted inhibition curve with a large enough effect in the repeat runs, not every such curve was filed as active; note: series mostly up to about 51 µM)
In short: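 Following an 18 h incubation at 37 °C and a 2 h calcium dye load, TRHR-HEK293 cells were exposed to compound (5 min, room temperature) and challenged with TRH, 1 nM final.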

[10] = biological target: Thyrotropin-releasing hormone receptor (Homo sapiens) (UniProt P34981); test: qHTS assay to identify small molecule agonists of the thyrotropin-releasing hormone receptor (TRHR) signaling pathway (AID 1346891; calls by dose curve; note: series mostly up to about 58 µM)
In short: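 TRHR-expressing HEK293 cells were plated 18 h at 37 °C/5% CO2, loaded with calcium dye 2 h at 37 °C, then given compound in DMSO; fluorescence was read kinetically for 3 min at 1 s intervals.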

[11] = Human pregnane X receptor (PXR) small molecule agonists, qHTS cell viability counter screen (AID 1346977); note: nearly all actives have a fitted effect of over 50% in size
In short: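 PXR-Luc HepG2 cells in medium with 5% charcoal-stripped FBS were pre-incubated 5hr, then exposed to compounds for 24hr at 37C. Viability was read in the same wells by CellTiter-Fluor fluorescence, reagent added after 23hr with a 1hr incubation.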

[12] = Caspase-3/7 induction in HepG2 cells by small molecules, qHTS assay (AID 1346978); note: nearly all actives have a fitted effect of over 15% in size
In short: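 Wild-type HepG2 cells, 2,000/well, settled 5 hr at 37 C and 5% CO2, then compound-treated for 17 hr; caspase-3/7 activity read by luminescent Caspase-Glo 3/7 after 30 min at room temperature.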

[13] = Caspase-3/7 induction in CHO-K1 cells by small molecules, qHTS cell viability counter screen (AID 1346979); note: nearly all actives have a fitted effect of over 35% in size
In short: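 Wild-type CHO-K1 cells were seeded at 1,500 per well, rested 5hr at 37 C, then exposed to compounds in DMSO. After 16hr, CellTiter-Fluor reagent was added and fluorescence read 1hr later as the viability measure.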

[14] = Caspase-3/7 induction in CHO-K1 cells by small molecules, qHTS assay (AID 1346980); note: nearly all actives have a fitted effect of over 15% in size
In short: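 Wild-type CHO-K1 cells exposed to compounds for 17hr at 37 C, 5% CO2. Caspase-3/7 activity then measured by Caspase-Glo 3/7 luminescence after 30min at room temperature.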

[15] = Caspase-3/7 induction in HepG2 cells by small molecules, qHTS cell viability counter screen (AID 1346981); note: series mostly up to about 92 µM; nearly all actives have a fitted effect of over 30% in size
In short: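 Viability determined by CellTiter-Fluor fluorescence in HepG2 wells also used for the luminescent Caspase-Glo 3/7 read. Compounds were present for 16 hr at 37 C, 5% CO2 before reagent addition.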

[16] = biological target: Nuclear receptor subfamily 1 group I member 2 (Homo sapiens) (UniProt O75469); test: Human pregnane X receptor (PXR) small molecule agonists, qHTS assay (AID 1346982); note: nearly all actives have a fitted effect of over 35% in size
In short: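 Compound-induced hPXR transactivation of a CYP3A4 luciferase reporter was scored in HepG2 PXR-Luc cells over 24 hr at 37 C, 5% CO2, by luminescence.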

[17] = biological target: Nuclear receptor subfamily 1 group I member 2 (Rattus norvegicus) (UniProt Q9R1A7); test: Rat pregnane X receptor (rPXR) activation by small molecules, qHTS assay (AID 1346983); settings: rPXR luciferase reporter cells, One-Glo luminescence, 24 h; max activation: stronger effect = higher value; note: nearly all actives have a fitted effect of over 20% in size
In short: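 Cell-based rPXR activation assay: rPXR cells, 2,000 per well, rested 5hr at 37 C, then exposed to compounds in DMSO for 24 hr at 37 C. Luciferase activity read by One-Glo luminescence after 30 min at room temperature.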

[18] = biological target: Progesterone receptor (Homo sapiens) (UniProt P06401); test: qHTS assay to identify small molecule antagonists of the progesterone receptor (PR) signaling pathway (AID 1346795; active = well fitted inhibition curve with a large enough effect in the signal ratio in the repeat runs, not every such curve was filed as active; the % refers to the signal ratio)
In short: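 PR-UAS-bla HEK293T cells carrying a UAS-driven beta-lactamase reporter were plated in medium with 2% charcoal-stripped FBS and rested 6 hr at 37C. Compounds were added with 1 nM R5020 (final) for 16 hr, then FRET substrate loaded 2 hr at room temperature.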

[19] = qHTS assay to identify small molecule antagonists of the TGF-beta/Smad signaling pathway - cell viability counter screen (AID 1346824); note: nearly all actives have a fitted effect of over 50% in size
In short: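 SBE-bla HEK 293T cells, incubated overnight, then compound plus 0.25 ng/mL TGF-beta1 (stock added) for 5 hr at 37 C. Viability was read in the same wells by CellTiter-Glo luminescence after 30 min at room temperature.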

[20] = qHTS assay to identify small molecule agonists or antagonists of the thyroid stimulating hormone receptor (TSHR) signaling pathway - wild type cell line counter screen (AID 1259384; calls by dose curve)
In short: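 Wild-type Hek293 cells, 800/well, 18 h at 37C, then compound with Ro20-1724 for 30 min RT. cAMP by HTRF (cAMP-d2/anti-cAMP cryptate), 1 h RT, fluorescence read. 15 concentrations, triplicates.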
% is set by controls: 0 for no effect and ±100 for the full control effect.

Thyrotropin-releasing hormone receptor (Homo sapiens), sequence (P34981 whole entry, looked up): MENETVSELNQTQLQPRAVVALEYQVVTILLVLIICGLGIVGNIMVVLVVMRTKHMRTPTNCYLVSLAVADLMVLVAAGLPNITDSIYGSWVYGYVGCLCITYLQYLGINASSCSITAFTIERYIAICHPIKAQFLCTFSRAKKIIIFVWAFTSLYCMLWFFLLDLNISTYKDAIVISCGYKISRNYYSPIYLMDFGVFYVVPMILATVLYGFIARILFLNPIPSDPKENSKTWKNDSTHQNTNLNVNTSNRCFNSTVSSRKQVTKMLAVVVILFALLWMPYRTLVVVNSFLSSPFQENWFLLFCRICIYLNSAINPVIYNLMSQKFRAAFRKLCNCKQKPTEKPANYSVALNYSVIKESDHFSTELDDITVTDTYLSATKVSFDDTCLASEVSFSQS
Thyrotropin receptor (Homo sapiens), sequence (P16473 whole entry, looked up): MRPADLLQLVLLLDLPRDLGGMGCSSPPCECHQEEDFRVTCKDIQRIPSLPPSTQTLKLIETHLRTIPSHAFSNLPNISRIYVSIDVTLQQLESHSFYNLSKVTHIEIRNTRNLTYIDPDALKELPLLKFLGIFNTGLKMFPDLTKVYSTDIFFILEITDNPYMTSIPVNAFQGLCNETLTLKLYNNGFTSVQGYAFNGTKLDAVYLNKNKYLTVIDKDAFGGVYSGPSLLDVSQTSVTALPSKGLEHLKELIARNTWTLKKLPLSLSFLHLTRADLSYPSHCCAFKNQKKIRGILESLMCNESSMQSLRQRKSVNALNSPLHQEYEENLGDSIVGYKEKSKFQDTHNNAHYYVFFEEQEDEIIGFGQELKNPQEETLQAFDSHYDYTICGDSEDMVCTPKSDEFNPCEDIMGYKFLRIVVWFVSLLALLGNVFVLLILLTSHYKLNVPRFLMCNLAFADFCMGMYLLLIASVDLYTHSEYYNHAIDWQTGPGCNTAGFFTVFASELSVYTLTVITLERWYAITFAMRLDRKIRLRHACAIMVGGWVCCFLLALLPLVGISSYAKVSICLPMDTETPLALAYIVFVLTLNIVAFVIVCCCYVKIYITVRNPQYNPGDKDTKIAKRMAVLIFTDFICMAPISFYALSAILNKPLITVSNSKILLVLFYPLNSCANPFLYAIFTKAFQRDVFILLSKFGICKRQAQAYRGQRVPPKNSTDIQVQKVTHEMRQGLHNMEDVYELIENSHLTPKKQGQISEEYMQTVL
Nuclear receptor subfamily 1 group I member 2 (Rattus norvegicus), sequence (Q9R1A7 whole entry, looked up): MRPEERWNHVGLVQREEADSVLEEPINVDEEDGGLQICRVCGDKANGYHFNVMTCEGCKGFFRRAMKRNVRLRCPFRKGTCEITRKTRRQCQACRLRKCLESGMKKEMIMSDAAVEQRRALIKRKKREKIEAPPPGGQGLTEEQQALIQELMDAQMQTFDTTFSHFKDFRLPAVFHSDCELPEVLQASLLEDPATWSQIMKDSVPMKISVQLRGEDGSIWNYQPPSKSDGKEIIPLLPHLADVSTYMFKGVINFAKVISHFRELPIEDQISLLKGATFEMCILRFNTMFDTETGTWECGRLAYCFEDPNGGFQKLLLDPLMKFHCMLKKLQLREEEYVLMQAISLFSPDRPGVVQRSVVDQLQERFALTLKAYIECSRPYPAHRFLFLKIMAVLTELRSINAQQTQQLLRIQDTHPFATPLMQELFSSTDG
Estrogen receptor (Homo sapiens), sequence (P03372 whole entry, looked up): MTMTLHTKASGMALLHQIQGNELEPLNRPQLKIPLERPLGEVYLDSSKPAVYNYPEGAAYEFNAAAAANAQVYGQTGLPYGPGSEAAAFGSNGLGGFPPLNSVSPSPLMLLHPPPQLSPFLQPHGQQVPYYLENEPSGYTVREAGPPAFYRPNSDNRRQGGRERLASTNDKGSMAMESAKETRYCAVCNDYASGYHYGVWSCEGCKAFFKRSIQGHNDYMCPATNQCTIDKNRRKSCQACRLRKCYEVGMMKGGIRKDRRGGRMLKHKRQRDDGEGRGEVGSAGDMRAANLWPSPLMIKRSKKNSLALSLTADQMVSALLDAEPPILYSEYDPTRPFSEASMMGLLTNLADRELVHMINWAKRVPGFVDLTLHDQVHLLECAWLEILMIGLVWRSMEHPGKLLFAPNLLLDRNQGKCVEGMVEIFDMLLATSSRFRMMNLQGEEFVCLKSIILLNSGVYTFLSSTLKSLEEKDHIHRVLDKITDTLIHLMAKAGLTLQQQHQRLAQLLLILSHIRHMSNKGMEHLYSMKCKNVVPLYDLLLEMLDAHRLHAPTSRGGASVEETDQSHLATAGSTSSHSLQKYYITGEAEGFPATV
Progesterone receptor (Homo sapiens), sequence (P06401 whole entry, looked up): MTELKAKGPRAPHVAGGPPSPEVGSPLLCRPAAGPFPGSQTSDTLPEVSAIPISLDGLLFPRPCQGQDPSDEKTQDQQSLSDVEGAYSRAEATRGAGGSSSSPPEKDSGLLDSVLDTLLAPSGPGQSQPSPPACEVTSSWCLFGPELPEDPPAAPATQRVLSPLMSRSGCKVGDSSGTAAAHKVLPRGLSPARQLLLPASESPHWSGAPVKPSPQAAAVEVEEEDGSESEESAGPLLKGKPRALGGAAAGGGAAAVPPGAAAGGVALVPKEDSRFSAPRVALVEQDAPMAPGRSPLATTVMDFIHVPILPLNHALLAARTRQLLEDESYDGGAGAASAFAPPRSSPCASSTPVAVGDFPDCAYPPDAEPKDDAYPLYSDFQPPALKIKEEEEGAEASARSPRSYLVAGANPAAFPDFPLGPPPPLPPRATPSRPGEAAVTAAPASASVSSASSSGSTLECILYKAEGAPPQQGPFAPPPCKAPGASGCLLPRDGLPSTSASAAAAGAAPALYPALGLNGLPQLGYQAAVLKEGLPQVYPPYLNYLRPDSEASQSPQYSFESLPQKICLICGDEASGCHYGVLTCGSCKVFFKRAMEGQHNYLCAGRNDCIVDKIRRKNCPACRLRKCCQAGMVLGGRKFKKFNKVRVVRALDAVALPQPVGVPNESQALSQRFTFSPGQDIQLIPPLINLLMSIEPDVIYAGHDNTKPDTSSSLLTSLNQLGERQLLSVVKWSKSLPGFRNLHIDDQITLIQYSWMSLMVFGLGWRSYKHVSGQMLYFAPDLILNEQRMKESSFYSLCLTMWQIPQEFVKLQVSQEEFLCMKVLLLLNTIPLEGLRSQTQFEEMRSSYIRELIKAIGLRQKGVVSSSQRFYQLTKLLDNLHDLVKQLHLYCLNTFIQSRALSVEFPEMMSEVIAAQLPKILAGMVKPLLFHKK
Nuclear receptor subfamily 1 group I member 2 (Homo sapiens), sequence (O75469 whole entry, looked up): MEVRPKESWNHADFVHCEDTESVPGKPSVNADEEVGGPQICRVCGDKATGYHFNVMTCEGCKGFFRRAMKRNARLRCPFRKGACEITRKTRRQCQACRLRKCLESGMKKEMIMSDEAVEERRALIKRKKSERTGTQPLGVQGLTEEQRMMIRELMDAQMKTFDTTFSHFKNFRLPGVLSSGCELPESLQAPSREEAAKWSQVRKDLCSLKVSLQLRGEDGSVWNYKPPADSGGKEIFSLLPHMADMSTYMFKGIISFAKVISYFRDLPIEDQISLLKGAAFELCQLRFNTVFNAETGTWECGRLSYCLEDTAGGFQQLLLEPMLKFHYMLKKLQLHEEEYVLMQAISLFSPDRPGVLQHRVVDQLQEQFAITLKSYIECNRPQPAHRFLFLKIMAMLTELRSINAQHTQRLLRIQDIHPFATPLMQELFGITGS

CC[C@@]1(c2ccccc2)NC(=O)N(C)C1=O
inactive: Potency [1] | outcome [2] | outcome [3] | Potency [4] | outcome [5] | Potency [6] | outcome [7] | outcome [8] | outcome [9] | Potency [10] | outcome [11] | outcome [12] | Potency [13] | outcome [14] | outcome [15] | Potency [16] | max activation [17] -0.191%

Cc1ccc(OC(=O)CC(C)C)cc1
inactive: Potency [1] | outcome [2] | outcome [3] | Potency [4] | Potency [18] | outcome [5] | Potency [6] | outcome [19] | outcome [7] | outcome [8] | outcome [9] | Potency [10] | outcome [11] | outcome [12] | Potency [13] | outcome [14] | outcome [15] | Potency [16]

CN(C)c1cc(NC(=O)CNC(C)(C)C)c(O)c2c1C[C@H]1C[C@H]3[C@H](N(C)C)C(=O)C(C(N)=O)=C(O)[C@@]3(O)C(=O)C1=C2O
inactive: Potency [1] | outcome [20] | outcome [3] | Potency [4] | Potency [18] | outcome [5] | Potency [6] | outcome [7] | outcome [8] | outcome [9] | Potency [10] | outcome [11] | outcome [12] | Potency [13] | outcome [14] | outcome [15] | Potency [16]

N=C(N)S(=O)O
inactive: Potency [1] | outcome [2] | outcome [3] | outcome [5] | Potency [6] | outcome [7] | outcome [8] | outcome [9] | Potency [10] | outcome [11] | outcome [12] | Potency [13] | outcome [14] | outcome [15] | Potency [16]

C[C@@H]1NC(=O)[C@@H](N)CNC(=O)[C@H](C2CCNC(N)=N2)NC(=O)/C(=C/NC(N)=O)NC(=O)[C@H](CNC(=O)C[C@@H](N)CCCN)NC1=O (stereo not given in full)
inactive: activation [1] 1.04% [at 0.349 µM] | cAMP activity change [20] -0.133% [at 0.349 µM] | activity change, negative = cytotoxicity [3] -0.264% [at 0.349 µM] | activation [4] -1.98% [at 0.349 µM] | activity change, negative = cytotoxicity [5] 0.0667% [at 0.348 µM] | activity change, negative = cytotoxicity [6] -15.7% [at 0.349 µM] | viability change, negative = cytotoxic [19] 13.5% [at 0.29 µM] | activity change, negative = cytotoxicity [7] -5.87% [at 0.29 µM] | activation [8] 2.64% [at 0.29 µM] | activity, negative = inhibition [9] -1.68% [at 0.194 µM] | activation [10] -0.265% [at 0.218 µM] | activity change, negative = cytotoxicity [11] -2.73% [at 0.349 µM] | caspase activation [12] -1.07% [at 0.349 µM] | activity change, negative = cytotoxicity [13] 9.26% [at 0.349 µM] | caspase-3/7 activation [14] 0.0211% [at 0.349 µM] | activity change, negative = cytotoxicity [15] -0.309% [at 0.349 µM] | activation [16] -4.64% [at 0.349 µM] | max activation [17] -6.29%

Cc1cc(C)c(N)c(Cl)c1
inactive: Potency [1] | outcome [2] | outcome [3] | Potency [4] | Potency [18] | outcome [5] | Potency [6] | outcome [19] | outcome [7] | outcome [8] | outcome [9] | Potency [10] | outcome [11] | outcome [12] | Potency [13] | outcome [14] | outcome [15] | Potency [16]

CC(C)(C)OC(=O)c1ccccc1C(=O)O
inactive: Potency [1] | outcome [20] | outcome [3] | Potency [4] | Potency [6] | outcome [7] | outcome [8] | outcome [9] | Potency [10] | outcome [11] | outcome [12] | Potency [13] | outcome [14] | outcome [15] | Potency [16]

CCCCCCCCCCCC(C)=O
inactive: Potency [1] | outcome [20] | outcome [3] | Potency [4] | Potency [18] | outcome [5] | Potency [6] | outcome [19] | outcome [7] | outcome [8] | outcome [9] | Potency [10] | outcome [11] | Potency [13] | outcome [14] | outcome [15] | Potency [16]

CCCC(=O)OC
inactive: Potency [1] | outcome [2] | outcome [3] | Potency [4] | Potency [18] | outcome [5] | Potency [6] | outcome [7] | outcome [9] | Potency [10] | outcome [11] | outcome [12] | Potency [13] | outcome [14] | outcome [15] | Potency [16]

COc1ccccc1N1CCN(CC(O)COc2cc(OC)c(OC)c(OC)c2)CC1 (stereo not given)
inactive: Potency [1] | outcome [2] | outcome [3] | Potency [4] | Potency [18] | outcome [5] | outcome [19] | outcome [7] | outcome [8] | outcome [9] | Potency [10] | outcome [11] | outcome [12] | Potency [13] | outcome [14] | outcome [15] | Potency [16]

CCCCN=C(N)N=C(N)N
inactive: Potency [1] | outcome [2] | outcome [3] | Potency [4] | outcome [5] | Potency [6] | outcome [19] | outcome [7] | outcome [11] | outcome [12] | Potency [13] | outcome [14] | outcome [15] | Potency [16] | max activation [17] -2.74%

O=C(O)Cc1ccccc1Oc1ccc(Cl)cc1Cl
inactive: Potency [1] | outcome [20] | outcome [3] | Potency [4] | Potency [18] | outcome [5] | Potency [6] | outcome [19] | outcome [7] | outcome [8] | outcome [9] | Potency [10] | outcome [11] | outcome [12] | Potency [13] | outcome [14] | outcome [15] | Potency [16]

CC/C=C\CCCCCCCCCCOC(C)=O
inactive: Potency [1] | outcome [2] | outcome [3] | Potency [4] | outcome [5] | Potency [6] | outcome [7] | outcome [8] | outcome [11] | Potency [13] | outcome [14] | outcome [15]

CN(C)CCc1c[nH]c2ccc(C[C@H]3COC(=O)N3)cc12
inactive: Potency [1] | outcome [20] | Potency [4] | outcome [5] | Potency [6] | outcome [19] | outcome [7] | outcome [8] | outcome [9] | Potency [10] | outcome [11] | outcome [12] | Potency [13] | outcome [14] | outcome [15] | Potency [16] | max activation [17] -1.7%
